# Measured values reported in the antibiotic and cytotoxicity screens of Wong et al. (2023).
# About 3,300 (8.5%) of roughly 39,000 compounds were called active. The entries come from a sample that favours actives as a whole.
# Tested on: HepG2
# Experiment: cytotoxicity call (relative viability < 0.9)
# Settings: 10 µM
row,SMILES,cytotoxicity call
1,C[C@@H]1CN([C@H](C)CO)C(=O)Cc2cc(NC(=O)C3CCCCC3)ccc2O[C@H]1CN(C)Cc1ccc(Cl)c(Cl)c1,inactive
2,C[C@@H]1CN([C@@H](C)CO)C(=O)c2cc(NS(C)(=O)=O)ccc2O[C@@H](C)CCCCO[C@@H]1CN(C)C(=O)CCCN(C)C,inactive
3,Cc1ccc(S(=O)(=O)N(C)C[C@@H]2OCCCC[C@@H](C)Oc3ccc(NC(=O)C4CCCCC4)cc3C(=O)N([C@H](C)CO)C[C@H]2C)cc1,inactive
4,C[C@H]1CC=CC[C@@H](c2ccc3c(c2)OCO3)NC(=O)[C@H](Cc2ccccc2)N(C)C(=O)c2ccccc2O1,inactive
5,COc1ccccc1-c1cnc2c(c1)C(=O)N([C@@H](C)CO)C[C@H](C)[C@@H](CN(C)C(=O)c1ccncc1)O2,inactive
6,COCC(=O)N[C@@H]1C=C[C@H](CC(=O)N2CCCCC2)O[C@@H]1CO,inactive
7,COc1ccc(C(=O)Nc2ccc3c(c2)C(=O)N(C)[C@H]2CC[C@H](CC(=O)NCC4CC4)O[C@@H]2CO3)cc1,inactive
8,C[C@@H]1CN([C@H](C)CO)C(=O)Cc2cc(NS(=O)(=O)c3ccccc3)ccc2O[C@@H]1CN(C)Cc1ccc(Oc2ccccc2)cc1,active
9,Cc1ccc(S(=O)(=O)N2C[C@@H](O)COC[C@H]3O[C@H](CC(=O)NCc4ccccc4Cl)CC[C@@H]32)cc1,inactive
10,COc1ccc(S(=O)(=O)N(C)C[C@@H]2Oc3ccc(NC(=O)Cc4ccccc4)cc3CC(=O)N([C@H](C)CO)C[C@@H]2C)cc1,active
11,Cc1ccc(-c2cnc3c(c2)C(=O)N([C@@H](C)CO)C[C@H](C)[C@H](CN(C)C(=O)Cc2ccncc2)O3)cc1,inactive
12,CO[C@@H]1CN(C)C(=O)c2ccc(NC(=O)C3CC3)cc2OC[C@@H](C)N(C(=O)C2CCOCC2)C[C@H]1C,inactive
13,C[C@H]1CCCCO[C@H](CN(C)C(=O)NC2CCCCC2)[C@@H](C)CN([C@@H](C)CO)C(=O)c2cc(NC(=O)C3CCCCC3)ccc2O1,inactive
14,Cc1ccc(S(=O)(=O)N(C)C[C@H]2OCCCC[C@@H](C)Oc3ccc(NC(=O)C4CCCCC4)cc3C(=O)N([C@H](C)CO)C[C@@H]2C)cc1,active
15,C[C@@H]1CN([C@@H](C)CO)C(=O)c2cccc(NC(=O)Nc3ccccc3)c2O[C@@H]1CN(C)Cc1ccc(C(F)(F)F)cc1,inactive
16,COc1ccc(S(=O)(=O)Nc2ccc3c(c2)C(=O)N([C@@H](C)CO)C[C@@H](C)[C@@H](CN(C)Cc2ccc(Oc4ccccc4)cc2)O3)cc1,active
17,C[C@@H]1CN([C@@H](C)CO)C(=O)Cc2cc(NS(=O)(=O)c3ccc(Cl)cc3)ccc2O[C@@H]1CN(C)C,inactive
18,Nc1cnc(Cl)nc1N,inactive
19,N=C1SCCN1CC(=O)O,inactive
20,CCNC(=O)c1cc2c(c(-c3cccc(-c4cc5ccccc5o4)c3)n1)[C@@H](CCO)N(C(=O)NC(C)C)C2,inactive
21,CN(C)CC(=O)N[C@@H]1CC[C@@H](CCNS(=O)(=O)c2ccccc2)O[C@H]1CO,inactive

row,SMILES,cytotoxicity call
1,CC(C)NC(=O)N(C)C[C@H]1Oc2ccc(NC(=O)C3CCCCC3)cc2CC(=O)N([C@@H](C)CO)C[C@H]1C,inactive
2,Cc1c2oc3c(C)ccc(C(=O)OC(C)C4NC(=O)C(C(C)C)N(C)C(=O)CN(C)C(=O)C5CCCN5C(=O)C(C(C)C)NC4=O)c3nc-2c(C(=O)OC(C)C2NC(=O)C(C(C)C)N(C)C(=O)CN(C)C(=O)C3CCCN3C(=O)C(C(C)C)NC2=O)c(N)c1=O (configuration not stated),active
3,COc1ccc([C@@H]([C@H](Cc2ccccc2)OC(C)=O)N2C[C@@H](OC(C)=O)[C@@H]3C(=NO[C@H]3c3ccccc3)[C@@H]2Cc2ccccc2)cc1,inactive
4,C[C@@H]1CN([C@@H](C)CO)C(=O)c2c(c3ccccc3n2C)-c2ccccc2CO[C@H]1CN(C)Cc1ccccc1C(F)(F)F,inactive
5,COC(=O)[C@H](Cc1ccccc1)N1CC2=CC(=O)[C@H](C3CC3)[C@H]2[C@@H]1[C@@H](O)CCn1cc(-c2cccc(/C=C/C(=O)NO)c2)nn1,inactive
6,Cc1noc(C)c1NC(=O)Nc1ccc2c(c1)C(=O)N([C@@H](C)CO)C[C@@H](C)[C@H](CN(C)Cc1ccc(Oc3ccccc3)cc1)O2,inactive
7,C[C@@H]1CN([C@H](C)CO)C(=O)Cc2cc(NC(=O)c3ccncc3)ccc2O[C@H]1CN(C)S(=O)(=O)c1cn(C)cn1,inactive
8,CC1(C(=O)O)CCC2(C)CCC3(C)C(=CC(=O)C4C5(C)CCC(O)C(C)(C)C5CCC43C)C2C1 (configuration not stated),inactive
9,C[C@@H]1CN([C@@H](C)CO)C(=O)c2c(c3ccccc3n2C)-c2ccccc2CO[C@H]1CN(C)Cc1ccc(Cl)c(Cl)c1,inactive
10,C[C@@H]1CN([C@@H](C)CO)C(=O)c2cc(NC(=O)NC3CCCCC3)ccc2O[C@@H](C)CCCCO[C@H]1CN(C)C(=O)C1CCCCC1,active
11,CCN(CC)CCOCCOC(=O)C1(c2ccccc2)CCCC1.O=C(O)CC(O)(CC(=O)O)C(=O)O,active
12,C[C@H](CO)N1C[C@H](C)[C@@H](CN(C)Cc2ccc(Oc3ccccc3)cc2)Oc2cc(Br)ccc2S1(=O)=O,inactive
13,CCCOc1ccnc2c1c(=O)n(C)c(=O)n2C,inactive
14,COc1ccc(NC(=O)Nc2ccc3c(c2)C(=O)N([C@H](C)CO)C[C@H](C)[C@H](CN(C)Cc2ccc(C(F)(F)F)cc2)OCCCC[C@@H](C)O3)cc1,inactive
15,CC(C)(C)OC(=O)C[C@H]1CC=CC[C@@H](CC(=O)N[C@@H](CO)Cc2ccccc2)C(=O)N[C@@H](C(C)(C)C)COC1=O,inactive
16,COCC(=O)N1C[C@H](C)[C@@H](OC)CN(C)C(=O)c2cc(NC(=O)Nc3ccccc3)ccc2OC[C@H]1C,inactive
17,C[C@H](CO)N1C[C@H](C)[C@@H](CN(C)C(=O)Nc2ccc(F)cc2)Oc2c(NS(C)(=O)=O)cccc2C1=O,inactive
18,C[C@H](CO)N1C[C@H](C)[C@@H](CN(C)S(=O)(=O)c2cn(C)cn2)Oc2ccc(NC(=O)Cn3cnnn3)cc2CC1=O,inactive
19,O=C(C[C@@H]1CC[C@@H](NC(=O)Cc2ccccn2)[C@@H](CO)O1)NCCCN1CCOCC1,inactive
20,C[C@@H](O[C@H]1OCCN(Cc2n[nH]nc2CN(C)C)[C@H]1c1ccc(F)cc1)c1cc(C(F)(F)F)cc(C(F)(F)F)c1,active
21,O=C(CCCCCCC(=O)Nc1ccc([C@H]2C[C@H](c3ccccc3)O[C@H](c3ccc(Oc4ccccc4)cc3)O2)cc1)NO,inactive

row,SMILES,cytotoxicity call
1,COCCNC(=O)C[C@@H]1CC[C@H]2[C@@H](COC[C@@H](O)CN2S(=O)(=O)c2ccccc2F)O1,inactive
2,C[C@@H]1CN([C@@H](C)CO)C(=O)c2cccc(NC(=O)C3CCCCC3)c2O[C@H]1CN(C)Cc1ccc(-c2ccccc2)cc1,inactive
3,CC(C)CN1C(=O)[C@@]2(c3ccc([N+](=O)[O-])cc3)CC(=O)N(CC34CC5CC(CC(C5)C3)C4)[C@@H]2c2ccc(CO)cc21,inactive
4,Clc1ccc(C(c2ccc(Cl)cc2)[n+]2ccn(C[C@@H](OCc3ccc(Cl)cc3Cl)c3ccc(Cl)cc3Cl)c2)cc1,active
5,NC(=O)N1C(=O)[C@H]2[C@H](C1=O)[C@H]1C=C(CCCO)[C@@H]2[C@H](c2cccs2)N1Cc1cc2c(cc1Br)OCO2,inactive
6,C[C@@H]1CCCCO[C@H](CN(C)Cc2ccc(C(F)(F)F)cc2)[C@@H](C)CN([C@@H](C)CO)C(=O)c2cc(NC(=O)CCCN(C)C)ccc2O1,active
7,C[C@@H]1CN([C@@H](C)CO)C(=O)c2cc(NC(=O)Nc3ccc(C(F)(F)F)cc3)ccc2O[C@@H]1CN(C)S(=O)(=O)c1ccc(Cl)cc1,active
8,C[C@H]1CN([C@@H](C)CO)C(=O)c2cccc(NC(=O)Nc3cccc4ccccc34)c2O[C@H]1CN(C)CC1CCCCC1,inactive
9,C[C@H](CO)N1C[C@H](C)[C@@H](CN(C)Cc2ccc(Cl)c(Cl)c2)Oc2ccc(NS(=O)(=O)c3ccc(Cl)cc3)cc2CC1=O,inactive
10,Cc1noc(C)c1S(=O)(=O)N(C)C[C@H]1Oc2ccc(NC(=O)NC3CCCCC3)cc2CC(=O)N([C@H](C)CO)C[C@H]1C,inactive
11,Cc1noc(C)c1NC(=O)N[C@H]1C=C[C@H](CC(=O)N2CCN(C)CC2)O[C@@H]1CO,inactive
12,CS(=O)(=O)O.OC(CCN1CCCCC1)(c1ccccc1)c1ccccc1,inactive
13,CCc1nc2ccc(C(=O)NCc3ccccc3OC)cn2c1N(CC)Cc1cccc(Br)c1,inactive
14,C[C@H](CO)N1C[C@H](C)[C@@H](CN(C)CC2CC2)OCCCC[C@H](C)Oc2ccc(NC(=O)Nc3ccc4c(c3)OCO4)cc2C1=O,inactive
15,C[C@@H]1CN([C@H](C)CO)C(=O)Cc2cc(NS(=O)(=O)c3ccc(F)cc3)ccc2O[C@H]1CN(C)C(=O)Nc1cccc2ccccc12,inactive
16,COc1cc(C=CC(=O)O)ccc1O,inactive
17,C[C@H](CO)N1C[C@H](C)[C@@H](CN(C)S(=O)(=O)c2ccc(Cl)cc2)OCCCC[C@H](C)Oc2ccc(NC(=O)Nc3ccc(C(F)(F)F)cc3)cc2C1=O,inactive
18,C[C@@H]1CN([C@H](C)CO)C(=O)Cc2cc(NC(=O)C3CCCCC3)ccc2O[C@H]1CN(C)C(=O)Nc1cccc2ccccc12,inactive
19,C=CCN1C(=O)[C@]2(O[C@H](CCn3cc([C@H](O)c4ccccc4)nn3)[C@@H]([Si](C)(C)c3ccc(OC)cc3)[C@@H]2C)c2cc(N3C(=O)c4cccc5cccc3c45)ccc21,inactive
20,O=C(C[C@H]1C[C@H]2c3cc(NC(=O)c4ccc5c(c4)OCO5)ccc3O[C@H]2[C@@H](CO)O1)NCCc1ccccc1,inactive
